Data from PubChem BioAssay AID1159580 (chemical genetic matrix, 2015).
Among all 5,500 compounds or so, about 2,000 (36%) were called active. Another 18% or so got no clear call; they are omitted. The list shows a part of the results. Values without a mark were called inactive. Rule as the data show it: active = normalized growth mostly below about 0.91 (no sharp cut-off); inconclusive = no clear call, values can overlap the other calls; inactive = mostly above about 0.92.

Experiment: chemical genetic growth profiling, strain panel (AID 1159580);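 also: tested at 20 µM; growth read once vehicle control cultures reached saturation at 30 °C; 1 = growth at the plate median or of vehicle wells; lower values mean less growth of the strain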
Conditions: S. cerevisiae deletion strains, growth OD
[1] = locus YDL101C, strain DUN1, stronger effect = lower value
[2] = locus YHR030C, strain SLT2, stronger effect = lower value

Question: For `O=C(CSc1nnnn1-c1ccccc1)c1ccccc1`, which normalized growth (locus YAR019C, strain CDC15, stronger effect = lower value) is on record?
Answer: Its normalized growth is 0.96.

Question: And the normalized growth (locus YBL105C, strain PKC1, stronger effect = lower value)?
Answer: Its normalized growth is 0.958.

Question: And the normalized growth (locus YBR135W, strain CKS1, stronger effect = lower value)?
Answer: The normalized growth was 0.958.

Question: And the normalized growth (locus YBR136W, strain MEC1, stronger effect = lower value)?
Answer: The normalized growth was 0.955.

Question: And the normalized growth (locus YBR160W, strain CDC28, stronger effect = lower value)?
Answer: Its normalized growth is 0.957.

Question: And the normalized growth (locus YDL017W, strain CDC7, stronger effect = lower value)?
Answer: The normalized growth was 0.962.

Question: What about the normalized growth (locus YDL028C, strain MPS1, stronger effect = lower value) of the same molecule?
Answer: Its normalized growth is 0.949.

Question: And the normalized growth [1]?
Answer: The normalized growth was 0.983.

Question: And the normalized growth (locus YDL108W, strain KIN28, stronger effect = lower value)?
Answer: Its normalized growth is 0.947.

Question: And the normalized growth (locus YDL132W, strain cdc53, stronger effect = lower value)?
Answer: The normalized growth was 0.954.

Question: What about the normalized growth (locus YDL214C, strain PRR2, stronger effect = lower value) of the same molecule?
Answer: The normalized growth was 0.734.

Question: What about the normalized growth (locus YDR052C, strain DBF4, stronger effect = lower value) of the same molecule?
Answer: Its normalized growth is 0.966.

Question: And the normalized growth (locus YDR054C, strain cdc34, stronger effect = lower value)?
Answer: Its normalized growth is 0.908.

Question: What about the normalized growth (locus YDR226W, strain ADK1, stronger effect = lower value) of the same molecule?
Answer: Its normalized growth is 0.959.

Question: What about the normalized growth (locus YDR477W, strain SNF1, stronger effect = lower value) of the same molecule?
Answer: Its normalized growth is 0.663 (active).

Question: What about the normalized growth (locus YER123W, strain YCK3, stronger effect = lower value) of the same molecule?
Answer: Its normalized growth is 0.677.

Question: And the normalized growth (locus YER133W, strain GLC7, stronger effect = lower value)?
Answer: Its normalized growth is 0.775.

Question: What about the normalized growth (locus YFL009W, strain cdc4, stronger effect = lower value) of the same molecule?
Answer: Its normalized growth is 0.949.

Question: And the normalized growth (locus YFL029C, strain CAK1, stronger effect = lower value)?
Answer: Its normalized growth is 0.949.

Question: What about the normalized growth (locus YFR003C, strain YPI1, stronger effect = lower value) of the same molecule?
Answer: The normalized growth was 0.96.

Question: And the normalized growth (locus YFR019W, strain FAB1, stronger effect = lower value)?
Answer: The normalized growth was 0.752 (active).

Question: And the normalized growth (locus YFR028C, strain CDC14, stronger effect = lower value)?
Answer: The normalized growth was 0.959.

Question: And the normalized growth (locus YGR040W, strain KSS1, stronger effect = lower value)?
Answer: Its normalized growth is 0.655 (active).

Question: What about the normalized growth (locus YGR052W, strain FMP48, stronger effect = lower value) of the same molecule?
Answer: Its normalized growth is 0.587 (active).

Question: And the normalized growth (locus YGR092W, strain DBF2, stronger effect = lower value)?
Answer: Its normalized growth is 0.431 (active).

Question: What about the normalized growth [2] of the same molecule?
Answer: Its normalized growth is 0.397 (active).

Question: And the normalized growth (locus YHR079C, strain IRE1, stronger effect = lower value)?
Answer: Its normalized growth is 0.437 (active).

Question: And the normalized growth (locus YHR082C, strain KSP1, stronger effect = lower value)?
Answer: Its normalized growth is 0.698.

Question: What about the normalized growth (locus YHR205W, strain SCH9, stronger effect = lower value) of the same molecule?
Answer: The normalized growth was 0.661.

Question: What about the normalized growth (locus YIL147C, strain SLN1, stronger effect = lower value) of the same molecule?
Answer: Its normalized growth is 0.948.

Question: What about the normalized growth (locus YJL095W, strain BCK1, stronger effect = lower value) of the same molecule?
Answer: The normalized growth was 0.415 (active).

Question: And the normalized growth (locus YJL128C, strain PBS2, stronger effect = lower value)?
Answer: Its normalized growth is 0.948.

Question: What about the normalized growth (locus YJL157C, strain FAR1, stronger effect = lower value) of the same molecule?
Answer: The normalized growth was 0.664 (active).

Question: What about the normalized growth (locus YJR016C, strain ILV3, stronger effect = lower value) of the same molecule?
Answer: The normalized growth was 0.965.

Question: What about the normalized growth (locus YJR066W, strain TOR1 (second series), stronger effect = lower value) of the same molecule?
Answer: Its normalized growth is 0.182 (active).

Question: What about the normalized growth (locus YJR066W, strain TOR1, stronger effect = lower value) of the same molecule?
Answer: The normalized growth was 0.486.

Question: What about the normalized growth (locus YKL048C, strain ELM1, stronger effect = lower value) of the same molecule?
Answer: The normalized growth was 0.799 (active).

Question: What about the normalized growth (locus YKL067W, strain YNK1, stronger effect = lower value) of the same molecule?
Answer: Its normalized growth is 0.662 (active).

Question: What about the normalized growth (locus YKL101W, strain HSL1, stronger effect = lower value) of the same molecule?
Answer: Its normalized growth is 0.641 (active).

Question: What about the normalized growth (locus YKL193C, strain SDS22, stronger effect = lower value) of the same molecule?
Answer: Its normalized growth is 0.952.

Question: And the normalized growth (locus YKL203C, strain TOR2, stronger effect = lower value)?
Answer: The normalized growth was 0.573 (active).

Question: And the normalized growth (locus YLR113W, strain HOG1, stronger effect = lower value)?
Answer: Its normalized growth is 0.618 (active).

Question: And the normalized growth (locus YLR133W, strain CKI1, stronger effect = lower value)?
Answer: Its normalized growth is 0.6 (active).

Question: What about the normalized growth (locus YLR403W, strain SFP1, stronger effect = lower value) of the same molecule?
Answer: Its normalized growth is 0.663.

Question: And the normalized growth (locus YML070W, strain DAK1, stronger effect = lower value)?
Answer: Its normalized growth is 0.608 (active).

Question: And the normalized growth (locus YMR001C, strain CDC5, stronger effect = lower value)?
Answer: Its normalized growth is 0.95.

Question: What about the normalized growth (locus YMR205C, strain PFK2 (second series), stronger effect = lower value) of the same molecule?
Answer: Its normalized growth is 0.696 (active).

Question: And the normalized growth (locus YMR277W, strain FCP1, stronger effect = lower value)?
Answer: The normalized growth was 0.946.

Question: And the normalized growth (locus YNL006W, strain LST8, stronger effect = lower value)?
Answer: The normalized growth was 0.951.

Question: And the normalized growth (locus YNL020C, strain ARK1, stronger effect = lower value)?
Answer: Its normalized growth is 0.61 (active).

Question: What about the normalized growth (locus YNL161W, strain CBK1, stronger effect = lower value) of the same molecule?
Answer: The normalized growth was 0.965.

Question: And the normalized growth (locus YNL183C, strain NPR1, stronger effect = lower value)?
Answer: The normalized growth was 0.505 (active).

Question: What about the normalized growth (locus YNL207W, strain RIO2, stronger effect = lower value) of the same molecule?
Answer: Its normalized growth is 0.93.

Question: And the normalized growth (locus YNL222W, strain SSU72, stronger effect = lower value)?
Answer: Its normalized growth is 0.968.

Question: And the normalized growth (locus YNL307C, strain MCK1 (second series), stronger effect = lower value)?
Answer: The normalized growth was 0.259 (active).

Question: What about the normalized growth (locus YOL078W, strain AVO1, stronger effect = lower value) of the same molecule?
Answer: The normalized growth was 0.941.

Question: And the normalized growth (locus YOL136C, strain PFK27, stronger effect = lower value)?
Answer: Its normalized growth is 0.529 (active).

Question: And the normalized growth (locus YOR061W, strain CKA2, stronger effect = lower value)?
Answer: Its normalized growth is 0.708.

Question: And the normalized growth (locus YOR119C, strain RIO1, stronger effect = lower value)?
Answer: The normalized growth was 0.61 (active).

Question: What about the normalized growth (locus YOR231W, strain MKK1, stronger effect = lower value) of the same molecule?
Answer: Its normalized growth is 0.448 (active).

Question: And the normalized growth (locus YOR329C, strain SCD5, stronger effect = lower value)?
Answer: The normalized growth was 0.959.

Question: And the normalized growth (locus YPL031C, strain PHO85, stronger effect = lower value)?
Answer: The normalized growth was 0.571 (active).

Question: And the normalized growth (locus YPL153C, strain RAD53, stronger effect = lower value)?
Answer: Its normalized growth is 0.538 (active).

Question: What about the normalized growth (locus YPL204W, strain HRR25, stronger effect = lower value) of the same molecule?
Answer: Its normalized growth is 0.524 (active).

Question: And the normalized growth (locus YPL209C, strain IPL1, stronger effect = lower value)?
Answer: The normalized growth was 0.964.

Question: What about the normalized growth (locus YPL256C, strain CLN2, stronger effect = lower value) of the same molecule?
Answer: Its normalized growth is 0.758 (active).

Question: And the normalized growth (locus YPR025C, strain CCL1, stronger effect = lower value)?
Answer: Its normalized growth is 0.961.

Question: What about the normalized growth (locus YPR106W, strain ISR1, stronger effect = lower value) of the same molecule?
Answer: The normalized growth was 0.972.

Question: And the normalized growth (locus YPR111W, strain DBF20, stronger effect = lower value)?
Answer: Its normalized growth is 0.964.

Question: And the normalized growth (strain NNK1, stronger effect = lower value)?
Answer: The normalized growth was 0.973.

Question: And the normalized growth (strain TSCII, stronger effect = lower value)?
Answer: Its normalized growth is 0.948.

Question: Which results are given for `CSc1nnnn1-c1c(C)cccc1C`?
Answer: normalized growth (locus YAL013W, strain DEP1, stronger effect = lower value): 0.998; normalized growth (locus YBR229C, strain ROT2, stronger effect = lower value): 0.973; normalized growth (locus YCL061C, strain MRC1, stronger effect = lower value): 0.996; normalized growth [1]: 1.02; normalized growth (locus YDR150W, strain NUM1, stronger effect = lower value): 1.02; normalized growth (locus YEL061C, strain CIN8, stronger effect = lower value): 0.972; normalized growth (locus YGR078C, strain PAC10, stronger effect = lower value): 0.982; normalized growth (locus YGR229C, strain SMI1, stronger effect = lower value): 0.966; normalized growth [2]: 0.96; normalized growth (locus YHR087W, strain rtc3, stronger effect = lower value): 0.988; normalized growth (locus YJL187C, strain SWE1, stronger effect = lower value): 0.979; normalized growth (locus YJR043C, strain POL32, stronger effect = lower value): 0.982; normalized growth (locus YJR075W, strain HOC1, stronger effect = lower value): 0.998; normalized growth (locus YKL190W, strain CNB1, stronger effect = lower value): 0.962; normalized growth (locus YLR039C, strain RIC1, stronger effect = lower value): 0.969; normalized growth (locus YLR058C, strain SHM2 (second series), stronger effect = lower value): 0.972; normalized growth (locus YLR085C, strain ARP6, stronger effect = lower value): 0.999; normalized growth (locus YLR262C, strain YPT6, stronger effect = lower value): 0.936; normalized growth (locus YML094W, strain GIM5, stronger effect = lower value): 1.08; normalized growth (locus YMR219W, strain ESC1, stronger effect = lower value): 0.983; normalized growth (locus YMR263W, strain SAP30, stronger effect = lower value): 1; normalized growth (locus YNL153C, strain GIM3, stronger effect = lower value): 0.998; normalized growth (locus YNL298W, strain CLA4 (second series), stronger effect = lower value): 0.984; normalized growth (locus YNL322C, strain KRE1, stronger effect = lower value): 0.984; normalized growth (locus YNR030W, strain Alg12, stronger effect = lower value): 1; normalized growth (locus YOL006C, strain TOP1, stronger effect = lower value): 0.944; normalized growth (locus YPL055C, strain LGE1, stronger effect = lower value): 1.01; normalized growth (locus YPL241C, strain CIN2, stronger effect = lower value): 0.936; normalized growth (locus YPR135W, strain CTF4, stronger effect = lower value): 1.01
